PubChem BioAssay
Values without a mark were called inactive. Activity calls are given as the source filed them.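 Rule for the calls, unless noted: active = mean inhibition above 46.68%, the untreated control wells mean plus 3 SD; inactive = the rest.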

Tests used:
[1] = molecular target: Nuclear receptor coactivator 1 (Homo sapiens) (UniProt Q15788); test: SRC1 coactivator transcriptional activity inhibitors, confirmation, cell-based, luminescence, quadruplicate (AID 588820); conditions: HEK293 GAL4-SRC1 luciferase reporter, at 3.6 µM, active compounds read high;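 note: 0% = DMSO wells and 100% = gossypol 36 µM treated wells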
[2] = VP16 transactivation inhibitors, counter-screen for SRC1 inhibitor project, cell-based, luminescence, high throughput (AID 588824; in the data active = inhibition above about 25%); conditions: cell-based VP16 transactivation luciferase luminescence; at 3.6 µM; active compounds read high

Chain of Nuclear receptor coactivator 1 (Homo sapiens) (Q15788 whole entry, looked up, the tested form may be a part): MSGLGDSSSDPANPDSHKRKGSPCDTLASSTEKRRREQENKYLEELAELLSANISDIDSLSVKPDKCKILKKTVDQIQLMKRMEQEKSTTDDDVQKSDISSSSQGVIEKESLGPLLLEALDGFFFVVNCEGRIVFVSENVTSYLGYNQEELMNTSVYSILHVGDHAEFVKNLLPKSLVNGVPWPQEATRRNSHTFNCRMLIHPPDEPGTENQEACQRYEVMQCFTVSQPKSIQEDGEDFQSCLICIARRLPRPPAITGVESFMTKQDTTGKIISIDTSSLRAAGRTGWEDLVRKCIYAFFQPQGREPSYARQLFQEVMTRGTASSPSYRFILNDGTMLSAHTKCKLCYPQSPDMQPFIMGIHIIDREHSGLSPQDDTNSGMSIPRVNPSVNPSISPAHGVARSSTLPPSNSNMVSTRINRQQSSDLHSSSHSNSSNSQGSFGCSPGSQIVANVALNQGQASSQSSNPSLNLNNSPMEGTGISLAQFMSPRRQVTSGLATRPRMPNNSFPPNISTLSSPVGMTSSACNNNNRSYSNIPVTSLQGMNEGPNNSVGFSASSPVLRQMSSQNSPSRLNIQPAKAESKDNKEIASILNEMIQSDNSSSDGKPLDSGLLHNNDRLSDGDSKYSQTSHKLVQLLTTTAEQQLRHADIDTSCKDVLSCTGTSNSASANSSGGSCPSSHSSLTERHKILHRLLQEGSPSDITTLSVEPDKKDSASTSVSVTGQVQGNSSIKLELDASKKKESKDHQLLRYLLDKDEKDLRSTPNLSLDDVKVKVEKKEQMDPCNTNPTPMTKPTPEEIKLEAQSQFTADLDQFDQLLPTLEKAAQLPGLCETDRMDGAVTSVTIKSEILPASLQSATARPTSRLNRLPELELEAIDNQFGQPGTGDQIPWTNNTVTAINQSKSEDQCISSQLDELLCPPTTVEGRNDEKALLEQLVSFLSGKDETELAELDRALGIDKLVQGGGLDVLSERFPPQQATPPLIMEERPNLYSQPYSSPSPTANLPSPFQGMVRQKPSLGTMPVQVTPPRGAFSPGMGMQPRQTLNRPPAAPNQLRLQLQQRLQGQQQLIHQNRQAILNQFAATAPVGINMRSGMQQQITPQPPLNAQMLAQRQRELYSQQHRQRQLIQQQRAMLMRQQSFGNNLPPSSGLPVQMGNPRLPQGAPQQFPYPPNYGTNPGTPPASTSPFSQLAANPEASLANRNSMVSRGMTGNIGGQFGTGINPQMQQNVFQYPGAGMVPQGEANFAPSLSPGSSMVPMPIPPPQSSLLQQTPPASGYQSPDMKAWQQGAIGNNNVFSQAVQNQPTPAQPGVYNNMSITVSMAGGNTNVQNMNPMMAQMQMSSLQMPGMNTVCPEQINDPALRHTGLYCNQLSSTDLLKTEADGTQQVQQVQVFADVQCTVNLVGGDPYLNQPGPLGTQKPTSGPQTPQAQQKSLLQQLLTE

Structure (SMILES) | inhibition [1] | inhibition [2]
O=C(CSc1ccccc1)Nc1nnc(-c2ccco2)o1 | 1.78% | -4.61%
Cc1oc(-c2ccc(Cl)cc2)nc1CS(=O)CC(=O)NCCCN1CCN(Cc2ccccc2)CC1 (centres undefined) | -11% | 27.4% (active)
Cc1cc(OCC(O)CN2CCc3ccccc3C2)cc(C(C)C)c1 (centres undefined) | -16.6% | -6.97%
CN(CC(=O)Nc1c(Cl)cccc1Cl)C(=O)CNC(=O)c1ccc2ccccc2c1 | -23.2% | -11.1%
c1ccc(-c2cc(N3CCCCC3)nc(-c3ccccc3)n2)cc1 | -21.1% | -2.43%
Cc1ccc(S(=O)(=O)NNC2=NS(=O)(=O)c3ccccc32)c(C)c1 | -17.6% | -7.56%
NS(=O)(=O)c1ccc(CCNC(=O)c2ccc(C#CC3(O)CCCCC3)cc2)cc1 | -44% | -3.61%
COc1ccc(-c2cn[nH]c2C)cc1 | -12% | 5.39%
c1ccc(-c2csc3ncnc(NCCN4CCOCC4)c23)cc1 | 27.7% | 22.6%
Cc1ccc(Cc2c(-c3ccco3)nc3c4ccccc4ccn23)cc1 | -81.9% | -34.6%
CC[n+]1c(/C=C/Nc2ccccc2)oc2ccccc21 | 36.7% | 28.5% (active)
Cc1ccc2oc(C(=O)NC3CCS(=O)(=O)C3)cc(=O)c2c1 (centres undefined) | -6.08% | -12.1%
COc1ccc(NC(=O)CN(C)C(=O)c2ccc(N3CCCCC3)c([N+](=O)[O-])c2)cc1 | -5.37% | -5.37%
COc1ccc(C(=O)c2c(C)c3ccccc3n2CC(O)CNC(C)C)cc1 (centres undefined) | -15.4% | -0.38%
OC[C@@H]1CN(Cc2ccc(-c3ccccc3)cc2)C[C@H](n2cnc3c(NCc4ccncc4)ncnc32)O1 | 10.1% | 28.9% (active)
Cc1cccc(C)c1NC(=O)C1(C)CCC(=O)N1c1cc(C(C)(C)C)nn1C (centres undefined) | -13.6% | -5.42%
CN1CCN(c2nc(-c3cccs3)nc3ccccc23)CC1 | 14.3% | 10%
